The structures appear in SMILES notation. The source made the active and inactive calls. The calls were made as follows: active = hit-call score of the fitted dose curve at least 0.9, where 1 is the maximum; inactive = score below 0.9.

Read-out in this assay: Interferon-gamma inducible Protein 10 (IP10), CXCL10 (gene 3627)
In words: BSK_KF3CT_IP10: BioMAP Diversity Plus: KF3CT Assay for Interferon-gamma inducible Protein 10 (IP10) Biomarker Activity (AID 2283068). To be noted: primary human keratinocytes with fibroblasts; actives raise or lower the signal. The protocol:
BSK_KF3CT is a cell-based, multiplexed-readout assay that uses keratinocytes and foreskin fibroblasts, a human skin primary cell co-culture, with measurements taken at 24 hours after chemical dosing in a 96-well plate.BSK_KF3CT_IP10 is an assay component measured in the BSK_KF3CT assay. It measures IP-10 antibody related to regulation of gene expression using ELISA technology.Data from the assay component BSK_KF3CT_IP10 was analyzed into 1 assay endpoint. This assay endpoint, BSK_KF3CT_IP10, was analyzed with bidirectional fitting relative to DMSO as the negative control and baseline of activity. Using a type of binding reporter, gain or loss-of-signal activity can be used to understand changes in the signaling as they relate to the gene CXCL10. Furthermore, this assay endpoint can be referred to as a primary readout, because this assay has produced multiple assay endpoints where this one serves a signaling function. To generalize the intended target to other relatable targets, this assay endpoint is annotated to the cytokine intended target family, where the subfamily is chemotactic factor.
The levels of cell surface (or secreted, indicated by the prefix "s") biomarker endpoints were measured by ELISA. Overt cytotoxicity to cells in confluent adherent cultures (all systems other than the BT system) was assessed by measuring total protein levels using sulforhodamine B (SRB) staining in parallel cultures at the time of biomarker measurements, indicated as SRB endpoints. For proliferation assays for adherent cell types, individual cell types are cultured at sub-confluence and relative cell numbers quantified by SRB staining at time points optimized for each system (48 h: 3C and CASM3C systems; 72 h: BT and HDF3CGF systems; 96 h: SAg system). SRB was performed by staining cells with 0.1% SRB after fixation with 10% TCA and reading wells at 560 nm.Viability and proliferation of PBMC (T cells) was quantified by Alamar Blue reduction for the SAg and BT systems. For PBMC viability (referred to as PBMC Cytotoxicity within the assay endpoint names), cells were plated (75,000/well in a 96-well plate) and then chemical samples added for 1 h before addition of activators, SEB and TSST-1 (20 ng/mL final concentration each). Cells were incubated for 90 h. Then, Alamar Blue (20 uL/well) (Invitrogen, Cat DAL1100) was added for 6 h, and the plates were read with a fluorescence microplate reader at 546/580 nm (excitation/emission). For PBMC proliferation, cells were plated and activated as above but incubated for only 16 h prior to addition of Alamar Blue. Plates were read after 6 h.
For the compound `COc1cccc([C@H](O)C2CCN(CCc3ccc(F)cc3)CC2)c1OC`, the result was inactive.

As to `O=C(O)c1ccccc1C(=O)OCc1ccccc1`, the result was inactive. Same read-out and setting: to `CCCC(=O)OCCC(C)C` belongs “inactive”; to `CCCCCCCCCC(=O)O`, “inactive”. As a reminder, the AC50 is the midpoint of the concentration-response curve, whichever way the signal moves. For `CCCCCCCCCCCCO`, the AC50 was 37.7 µM (active). As to `Cc1occc1C(=O)Nc1ccc(C(=O)N2CCC(F)(F)/C(=C\C(=O)N3CCC(N4CCCCC4)CC3)c3ccccc32)cc1`, the outcome was inactive. Same read-out and setting: to `O=c1ccc2ccccc2o1` belongs “inactive”; to `Oc1ccc2ccccc2c1`, “inactive”; to `C[C@]12CC[C@@H]3c4ccc(O)cc4CC[C@H]3[C@@H]1CC[C@H]2O`, “inactive”. On the same count and under the same terms, for `O=C1c2ccccc2C(=O)N1CCc1noc(-c2ccc(CN3CCCCCC3)s2)n1` the value was “inactive”; for `CCCCOC(=O)c1ccc(O)cc1`, “inactive”; for `CC[C@@H]1C[C@H](N(Cc2cc(C(F)(F)F)cc(C(F)(F)F)c2)C(C)=O)c2cc(C(F)(F)F)ccc2N1C(=O)OC(C)C`, “inactive”. The same measure, in the same setting: to `O=C(OCCCCCCOC(=O)c1ccccc1)c1ccccc1` belongs “inactive”. On to `CCO[Si](CCCNC(N)=O)(OCC)OCC`, for which the outcome was inactive. Turning to `CC1(C)NC(=O)N(c2ccc([N+](=O)[O-])c(C(F)(F)F)c2)C1=O`, the result was inactive. For the compound `O=C1O[C@H]([C@@H](O)CO)C(O)=C1O`, the result was inactive.

Regarding `CC(=O)N1CCN(c2ccc(OC[C@H]3CO[C@](Cn4ccnc4)(c4ccc(Cl)cc4Cl)O3)cc2)CC1`, the AC50 was 34.5 µM (active). For `CC1=CC(=O)/C(=C(/C)O)C(=O)O1`, the outcome was inactive. Take `Cc1ncc(CO)c(CO)c1O`: the outcome was inactive.

Take `Clc1cc(Cl)c2c(c1)N=C1CCCCCN1C2`: the result was inactive. In the case of `NC(=O)c1nc(-c2cccc(-c3cc(F)ccc3OCC(F)(F)C(F)(F)F)c2)n[nH]1`, the AC50 was 39.3 µM (active). On to `Cc1ccc(C(C)C)cc1`, for which the outcome was inactive.

Turning to `Cc1cc2c(cc1C(F)(F)F)N(C(=O)Nc1ccc(Oc3cccnc3C)nc1)CC2`, the AC50 is 29.9 µM (active). The same measure, in the same setting: to `CC(C)(C)c1cc(/C=C2\SC(N)=NC2=O)cc(C(C)(C)C)c1O` belongs 9.94 µM (active). For the compound `c1ccc2n[nH]nc2c1`, the result was inactive. For `CCN(Cc1cccnc1)C(=O)c1cccc(Cl)c1[C@]1(C)C(=O)N(Cc2ccc(OC)cc2OC)c2ccc(Cl)cc21`, the AC50 was 22.3 µM (active).

Consider `COc1cc(C(=O)NC2CCN(C)CC2)ccc1Nc1ncc2c(n1)N(C1CCCC1)CC(F)(F)C(=O)N2C`, for which the AC50 is 32.3 µM (active).

For `O=c1[nH]sc2ccccc12`, the AC50 was 31.7 µM (active).

Take `Cc1cn([C@H]2C[C@H](N=[N+]=[N-])[C@@H](CO)O2)c(=O)[nH]c1=O`: the result was inactive. The same measure, in the same setting: to `c1ccc2ccccc2c1` belongs “inactive”; to `CCN(CC)C(=O)c1cc(S(=O)(=O)Cc2ccccc2)c(N2CCC(c3ccccc3)CC2)cc1N(CC)CCN(C)C`, “inactive”. Consider `OCCO`, for which the result was inactive. Still for that read-out and setting: to `O=C(O)c1ccccc1-n1cc(C(=O)O)c(=O)c2cc(Nc3c(F)cc(F)cc3Cl)c(Cl)cc21` belongs “inactive”. For `CN1C(=O)N(c2ccccc2Br)Cc2cnc(Nc3ccc4c(c3)OCC(CO)O4)nc21` (stereo not given), the AC50 is 21.6 µM (active). As for `CN(C)c1ccc(C(=C2C=CC(=[N+](C)C)C=C2)c2ccc(N(C)C)cc2)cc1`, the AC50 was 8.28 µM (active). The same measure, in the same setting: for `CCCCCCCC[Si](OCC)(OCC)OCC` the value was 37.5 µM (active). Regarding `CCCCCCCCN(C)CCCCCCCC`, the result was inactive. Same read-out and setting: for `CCN(Cc1cccc(S(=O)(=O)O)c1)c1ccc(C(=C2C=CC(=[N+](CC)Cc3cccc(S(=O)(=O)O)c3)C=C2)c2ccccc2S(=O)(=O)[O-])cc1` the value was “inactive”; for `CCCCCCCCCCCO`, “inactive”; for `CO[C@H]1/C=C/O[C@@]2(C)Oc3c(C)c(O)c4c(O)c(c(/C=N/N5CCN(C)CC5)c(O)c4c3C2=O)NC(=O)/C(C)=C\C=C\[C@H](C)[C@H](O)[C@@H](C)[C@@H](O)[C@@H](C)[C@H](OC(C)=O)[C@@H]1C`, “inactive”.

Source of the values: PubChem BioAssay (EPA / NIEHS).
